What all share (experiment): NCI-60 one-dose screen, 48 h (100 = growth as untreated, 0 = no growth, -100 = all killed)
Common to all, as to conditions: 10 µM

The subject of assay [1] is SR leukemia.
In assay [2] the test system is RPMI-8226 leukemia.
Assay [3] deals with OVCAR-8 ovarian.
Assay [4] concerns OVCAR-5 ovarian.
Assay [5] concerns OVCAR-4 ovarian.
The test system of assay [6] is SK-OV-3 ovarian.
For assay [7], the system named is IGROV1 ovarian.
Assay [8] has as its system OVCAR-3 ovarian.
Assay [9] concerns HS 578T breast.
Assay [10] has as its system NCI/ADR-RES ovarian.
The test system of assay [11] is T-47D breast.
For assay [12], the system named is BT-549 breast.
Assay [13] deals with MDA-MB-435 melanoma.
Assay [14] relates to SW-620 colon.
The test system of assay [15] is MCF7 breast.
Assay [16] deals with HCT-116 colon.
For assay [17], the system named is HCC-2998 colon.
In assay [18] the test system is KM12 colon.

Structures are written as SMILES. About 83,000 compounds went through this panel and 20% of them were active in at least one assay; those are over-represented in the sample as a whole.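 Cell lines were cultured in 96-well plates, exposed to a single compound concentration, and assessed for percent growth 48 hours later.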 Values without a mark were called inactive. Activity calls are given as the source filed them. How the source made its calls: active means growth percent below 10; inactive means the rest.

Regarding `COc1ccc(-c2cc(=O)n(-c3nc4ccccc4[nH]3)[nH]2)cc1OC`, the growth in assay [1] is 48.6%; in assay [2], 81.4%; in assay [3], 64.8%; in assay [4], 93.1%; in assay [5], 93.8%; in [6], 87.2%. The growth in assay [7] was 70.6%; in assay [8], 90.1%; in assay [9], 48.2%; in assay [10] it was 20.1%; in [11] it was 94.5%; in assay [12], 76.2%. The growth in [13] was 50.6%; in assay [14] it was 77.8%; in [15], 74.4%; in assay [16], 74.6%; in [17], 102%; in assay [18], 105%.

Regarding `Cc1c(C(=O)N[C@H](CO)Cc2ccccc2)[nH]c2ccc(Cl)cc2c1=O`, the growth is 81.4% in [1]; 92.3% in assay [2]; 96.6% in [3]; 112% in assay [4]; 108% in [5]; 99.8% in assay [6]. For the same compound, the growth in assay [7] was 106%; in assay [8], 111%; in assay [9], 102%; in [10] it was 108%; in assay [11] it was 89.9%; in assay [12], 107%. In addition, the growth in assay [13] was 89.3%; in assay [14] it was 101%; in assay [15], 92.7%; in [16] it was 97.4%; in [17] it was 94.4%; in assay [18], 106%.

On to `FC(F)(F)c1ccc(-c2cnc(Cl)nc2NC2CCCCCC2)cc1`, for which the growth in assay [1] was 39.2%; in assay [2], -4.84% (active); in assay [3], 15.2%; in assay [4], 28.7%; in [5] it was 10.6%; in assay [6], 56.1%. Moreover, the growth was 27.7% in assay [7]; 3.4% (active) in assay [8]; 41.1% in assay [9]; 74.2% in [10]; 12.4% in assay [11]; 52.5% in assay [12]. Further, the growth is 11% in assay [13]; 21.5% in [14]; 20.7% in assay [15]; 16.5% in assay [16]; 67.9% in [17]; 16.5% in [18].

On to `COc1cc(C2C=C(c3ccc(Cl)cc3)N=C3SC(C)=CN32)cc(OC)c1OC` (centres undefined), for which the growth in [1] is 9.45% (active); in assay [2], 47.5%; in assay [3], 93.6%; in [4], 85.2%; in assay [5], 77.4%; in assay [6], 118%. The growth in [7] is 96.6%; in [8] it was 103%; in assay [9], 101%; in assay [10] it was 97.6%; in [11], 72.2%; in assay [12], 88.5%. The growth was 72.9% in [13]; 94.5% in [14]; 67.6% in assay [15]; 50.3% in [16]; 101% in assay [17]; 94.1% in [18].

For `COc1cc(Cn2c(-c3ccccc3)c(Cl)c3c2-c2oncc2CC3)cc(OC)c1`, the growth was 0.637% (active) in assay [1]; 58.9% in assay [2]; 92.8% in assay [3]; 96.7% in assay [4]; 76.8% in assay [5]; 97.2% in assay [6]. In addition, the growth in assay [7] was 16.2%; in assay [8], 45.9%; in assay [9], 52.8%; in assay [10] it was 47.6%; in assay [11] it was 73.8%; in [12], 87.4%. Besides, the growth in [13] is -0.829% (active); in assay [14], 15.8%; in assay [15], 102%; in assay [16], 47.5%; in [17], 84.4%; in assay [18], 41.7%.

Regarding `Fc1ccc2[nH]c3c(NCCCN4CCOCC4)ncnc3c2c1`, the growth was 52.1% in assay [1]; 46.4% in [2]; 68.3% in [3]; 85.6% in [4]; -38.6% (active) in assay [5]; 33.4% in assay [6]. Further, the growth is 50.8% in assay [7]; 59.7% in [8]; 34.5% in assay [9]; 72.7% in [10]; 54.6% in assay [11]; 96.4% in assay [12]. The growth was 88.3% in [13], 69.6% in [14], 84.7% in [15] and 47.4% in assay [16].

Consider `Oc1cc(O)c(Br)cc1Br`, for which the growth in assay [1] is 85.7%; in assay [2] it was 99.4%; in assay [3], 103%; in assay [4], 107%; in assay [5], 98.2%; in assay [6], 107%. For the same compound, the growth was 102% in [7]; 110% in assay [8]; 107% in assay [9]; 105% in assay [10]; 90.2% in assay [11]; 93.8% in assay [12]. The growth is 101% in assay [13]; 105% in assay [14]; 91.3% in assay [15]; 97.3% in [16]; 94.6% in assay [17]; 101% in assay [18].

Consider `C#CCNCCCN1C(=O)c2ccc3c4c(ccc(c24)C1=O)C(=O)N(CCCNCC#C)C3=O`, for which the growth is -21.1% (active) in assay [1]; 12.5% in assay [2]; -31.1% (active) in assay [3]; -73.6% (active) in assay [4]; -97.8% (active) in [5]; -42.7% (active) in assay [6]. Further, the growth is -75.1% (active) in assay [7]; -27.6% (active) in assay [8]; -22.9% (active) in assay [9]; -32% (active) in assay [10]; -52.1% (active) in assay [11]; -93.8% (active) in [12]. The growth in assay [13] was -66.9% (active); in assay [14] it was -59.8% (active); in [15] it was -72.7% (active); in assay [16], -25% (active); in assay [17], -90% (active); in assay [18], -80.4% (active).

`CC(=O)[C@H]1CC[C@H]2[C@@H]3CC[C@@H]4CC=C(C=O)C[C@]4(C)[C@H]3CC[C@]12C`: the growth in [1] is 73.5%; in assay [2], 58.1%; in assay [3] it was 97.8%; in assay [4] it was 96.9%; in assay [5], 99%; in assay [6], 95.8%. Further, the growth is 89.4% in assay [7]; 107% in [8]; 106% in [9]; 87.5% in assay [10]; 85.6% in assay [11]; 85.8% in assay [12]. Also, the growth in assay [13] is 97.3%; in assay [14], 106%; in assay [15], 81.1%; in assay [16], 87%; in [17] it was 89.5%; in assay [18] it was 104%.

Take `CNC(=S)Sc1ccc([N+](=O)[O-])cc1[N+](=O)[O-]`: the growth was 17.3% in assay [1]; 13.7% in assay [2]; 81.3% in assay [3]; 93.7% in assay [4]; 77.1% in assay [5]; 80.2% in assay [6]. Also, the growth is 104% in assay [7]; 36.3% in assay [8]; 88.2% in assay [9]; 92.5% in assay [10]; 32.2% in [11]; 20.5% in assay [12]. The growth is 29.5% in assay [13]; 36.8% in assay [14]; 31.5% in assay [15]; 27.7% in assay [16]; 75.1% in assay [17]; 13.4% in assay [18].

For `COc1ccc2oc(=O)cc(C(c3ccc[nH]3)c3ccc[nH]3)c2c1`, the growth in [1] is 1.93% (active); in [2], -3.8% (active); in assay [3], -4.93% (active); in [4], 34.8%; in assay [5] it was 38.8%; in assay [6] it was 7.19% (active). Also, the growth in assay [7] was 25.5%; in assay [8], -8.55% (active); in assay [9], 18.8%; in [10] it was 7.99% (active); in assay [11], 22.5%; in [12] it was -13.4% (active). Moreover, the growth in assay [13] is -24.3% (active); in [14], 25.6%; in assay [15], 13.9%; in [16] it was -3.62% (active); in assay [17], -5.71% (active); in [18], 4.33% (active).

As to `O=S(=O)(NCCO)c1ccc(OCCOc2ccc(S(=O)(=O)NCCO)cc2)cc1`, the growth was 104% in assay [1]; 98% in [2]; 98.7% in assay [3]; 99.2% in [4]; 107% in assay [5]; 96.1% in assay [6]. Further, the growth was 99.9% in assay [7]; 111% in [8]; 104% in assay [9]; 97.8% in assay [10]; 84.5% in assay [11]; 95.7% in assay [12]. Besides, the growth in assay [13] was 104%; in assay [14], 101%; in [15] it was 96%; in [16] it was 102%; in [17], 9.56% (active); in assay [18] it was 104%.

For the compound `Cc1ccc2nc3[nH]c(=O)[nH]c(=O)c3c(N)c2c1`, the growth is 95.6% in assay [1]; 89.8% in [2]; 88.5% in assay [3]; 92.9% in [4]; 81.7% in assay [5]; 86% in assay [6]. For the same compound, the growth was 75.1% in [7]; 101% in assay [8]; 79.2% in assay [9]; 97.8% in [10]; 85.1% in assay [11]; 99.8% in assay [12]. Moreover, the growth is 91.5% in assay [13]; 97.8% in [14]; 89.3% in [15]; 80.6% in [16]; 95.9% in assay [17]; 91% in [18].

In the case of `N#Cc1c2c([nH]c(=O)c1C(N)=O)CCCCC2`, the growth was 108% in assay [1]; 103% in assay [2]; 102% in assay [3]; 97.2% in assay [4]; 116% in assay [5]; 91.6% in assay [6]. Moreover, the growth in assay [7] was 102%; in [8] it was 113%; in assay [9], 91.4%; in assay [10], 111%; in [11] it was 79.2%; in assay [12], 100%. The growth is 108% in assay [13]; 101% in assay [14]; 103% in assay [15]; 91.8% in assay [16]; 111% in assay [17]; 106% in assay [18].

Consider `O=C(NCCCl)c1cc(Cl)cc(Cl)c1`, for which the growth in assay [1] is 103%; in [2] it was 102%; in assay [3] it was 102%; in assay [4] it was 107%; in [5] it was 95.1%; in assay [6], 103%. The growth in assay [7] is 106%; in assay [8] it was 114%; in assay [9] it was 103%; in assay [10], 105%; in [11], 93.6%; in [12] it was 105%. Moreover, the growth in assay [13] is 99.9%; in [14] it was 112%; in [15], 96.2%; in assay [16], 110%; in assay [17] it was 102%; in [18], 107%.

Regarding `CC(Oc1ccc(Cl)cc1)c1ccccc1` (centres undefined), the growth in assay [1] was 99.1%; in assay [2], 101%; in [3], 110%; in [4] it was 103%; in assay [5], 103%; in [6], 103%. The growth in [7] is 96%; in assay [8] it was 107%; in assay [9], 104%; in assay [10], 103%; in assay [11], 95.7%; in assay [12] it was 114%. The growth in [13] is 101%; in assay [14], 96.4%; in assay [15], 102%; in [16] it was 98.9%; in [17], 115%; in assay [18], 103%.

In the case of `COC1OC2COC(c3ccccc3)OC2C(=O)C1NC(=O)c1ccccc1` (centres undefined), the growth is 122% in assay [1]; 97.3% in [2]; 101% in assay [3]; 93.7% in assay [4]; 103% in [5]; 105% in [6]. The growth in [7] was 114%; in [8], 99.8%; in assay [9], 96.6%; in [10], 103%; in assay [11] it was 98.6%; in [12], 107%. Besides, the growth in assay [13] was 96.4%; in [14], 88.2%; in [15] it was 99.6%; in assay [16], 99%; in assay [17], 92.9%; in assay [18], 96.7%.
